Records with an inconclusive call do not appear. The source made the active and inactive calls. Calls follow the shape of the dose curve; as a rule, active = well fitted inhibition curve with a large enough effect; inconclusive = small, poorly fitted or top-dose-only effect; inactive = no such curve, though single readings can be large or run the other way.

Experimental findings from PubChem BioAssay (NCATS) are described below.
Potency is read from the fitted curve at half-maximal effect.

The first experiment is described as follows: BET inhibitor-based combinations targeting novel dependencies in MECOM-rearranged (r) AML: MV-4-11 cell line (AID 2202233). Also: nearly all actives have a fitted effect of over 45% in size.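 As to viability, % of control: plate controls were DMSO for no effect and blank wells for full effect.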 To be noted: MV-4-11 AML viability, CellTiter-Glo luminescence, 48 h; series mostly up to 46 µM; viability, % of control: at the top concentration. The procedure, abridged: (§1)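 Cells were plated at 500 per well and exposed to each drug across an 11-point dose range for 48 hr at standard incubator conditions. Viability was read by CellTiter-Glo luminescence, and activity was expressed as AUC and per-cell-line Z-transformed AUC.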
Take `O=C([C@@H](Cc1cccc(C(F)(F)F)c1)NS(=O)(=O)c1cc(F)c2c(c1)CCNC2)N1CCCC1`: the Potency was 20.9 µM (active).
For `c1ccc2c(Oc3nc(Nc4ccc(N5CCOCC5)cc4)c4ncn(C5CCCCC5)c4n3)cccc2c1`, the Potency was 7.42 µM (active).
Turning to `COc1cc(C(=O)N2CCC(N3CCN(C)CC3)CC2)ccc1Nc1ncc2c(n1)N(C)c1ccccc1C(=O)N2C`, the Potency was 1.48 µM (active).
Turning to `N[C@@H](Cc1cc(I)c(Oc2cc(I)c(O)c(I)c2)c(I)c1)C(=O)O`, the “viability, % of control” value was 117% (inactive).
In the case of `CC(C)(C)C(=O)Oc1ccc2c(c1)nc(NC(=O)c1cccc([N+](=O)[O-])c1)n2CCCO`, the Potency was 2.95 µM (active).

A further experiment is described as follows: BET inhibitor-based combinations targeting novel dependencies in MECOM-rearranged (r) AML: HNT-34 cell line (AID 2202234). Also: nearly all actives have a fitted effect of over 35% in size.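 As to viability (% of control): plate controls were vehicle wells for no effect and cell-free wells for full effect.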 To be noted: HNT-34 AML viability, CellTiter-Glo luminescence, 48 h; series mostly up to 46 µM; viability (% of control): at the top concentration. The method in brief: as §1
In the case of `CNC(=O)c1c(-c2ccc(F)cc2)oc2cc(N(CCO)S(C)(=O)=O)c(C3CC3)cc12`, the “viability (% of control)” value was 90.3% (inactive).
In the case of `C[C@@H]1CN(Cc2ccc(F)cc2)[C@@H](C)CN1C(=O)c1cc2c(C(=O)C(=O)N(C)C)cn(C)c2cc1Cl`, the “viability (% of control)” value is 97.1% (inactive).
For the compound `CC(C)[C@H](CO)Nc1nc(Nc2ccc(C(=O)O)c(Cl)c2)c2ncn(C(C)C)c2n1`, the “viability (% of control)” value is 110% (inactive).
Take `CC(C)n1nc(-c2ccc3oc(N)nc3c2)c2c(N)ncnc21`: the Potency was 0.0235 µM (active).
In the case of `CC[C@H](NC(=O)[C@H](CS(=O)(=O)CC1CC1)N[C@@H](c1ccc(F)cc1)C(F)(F)F)C(=O)C(=O)NC1CC1`, the “viability (% of control)” value is 93.6% (inactive).
Same read-out and setting: then `NS(=O)(=O)c1cc(Cl)c(Cl)c(S(N)(=O)=O)c1`, with 97.7% (inactive); and `O=C(Nc1ccc(F)c(C(F)(F)F)c1)Nc1nnc(-c2ccncc2)s1`, with 89.5% (inactive); and `Cc1c(F)cc(C(=O)NC2CC2)cc1-c1c(F)cn2c(C(C)(C)C)nnc2c1F`, with 103% (inactive).
Turning to `CN(C)C/C=C/C(=O)Nc1ccc(C(=O)Nc2cccc(Nc3ncc(Cl)c(-c4c[nH]c5ccccc45)n3)c2)cc1`, the Potency was 0.118 µM (active).
For the compound `CCCCc1ccc(NS(=O)(=O)c2ccc(C)c(C(=O)N3CCN(c4cccc(C)c4C)CC3)c2)cc1`, the “viability (% of control)” value was 89.8% [at 92.2 µM] (inactive).
On to `COc1ccc(-c2c(C)nn3c(NCCN4CCOCC4)cc(C)nc23)cc1OC`, for which the Potency was 20.9 µM (active).
On to `O=C(O)[C@H](CC(=O)N1C[C@H]2CCCC[C@H]2C1)Cc1ccccc1`, for which the “viability (% of control)” value was 98.1% (inactive).
On the same count and under the same terms, the same measure for `CCNC(=O)[C@H]1O[C@@H](n2cnc3c(N)nc(NCCc4ccc(CCC(=O)O)cc4)nc32)[C@H](O)[C@@H]1O`: 100% (inactive).
For the compound `Cc1ccc(S(=O)(=O)Cc2nc(-c3ccc(C(=O)NCc4cccnc4)cc3)oc2C)cc1`, the Potency is 0.0263 µM (active).
In the case of `CCC(C)n1ncn(-c2ccc(N3CCN(c4ccc(OC[C@H]5CO[C@](Cn6cncn6)(c6ccc(Cl)cc6Cl)O5)cc4)CC3)cc2)c1=O` (stereo partly specified), the “viability (% of control)” value is 94.7% [at 15.6 µM] (inactive).
Take `N#C[C@@H]1C[C@@H]2C[C@@H]2N1C(=O)[C@@H](N)C12CC3CC(CC(O)(C3)C1)C2`: the “viability (% of control)” value was 110% (inactive).
For the compound `C[C@@H](NCCCc1cccc(C(F)(F)F)c1)c1cccc2ccccc12`, the Potency is 26.3 µM (active).
As for `O=C(c1ccc(Nc2nccc(-c3cc4ccccc4s3)n2)cc1)N1CCC(N2CCCC2)CC1`, the Potency is 5.25 µM (active).
Consider `Cc1ccccc1C(=O)Nc1ccc(C(=O)N2CCCC(O)c3cc(Cl)ccc32)c(C)c1` (stereo unspecified), for which the “viability (% of control)” value was 79% (inactive).
On the same count and under the same terms, then `CCS(=O)(=O)N1CCC([C@@H](C)n2c(C)c(C(=O)NCc3c(OC)cc(C)[nH]c3=O)c3ccccc32)CC1`, with 112% (inactive); and `CN[C@@H](C)[C@H]1[C@H](O)C[C@@]2(C)[C@@H]3CC[C@H]4C(C)(C)[C@@H](NC)CC[C@@]45C[C@@]35CC[C@]12C`, with 103% [at 8.46 µM] (inactive).
